This passage reports growth results from PubChem BioAssay (NCI).

Test systems include NCI-H23 lung; NCI-H226 lung; NCI-H322M lung; HOP-62 NSCLC; HOP-92 NSCLC; NCI-H522 lung; A549/ATCC NSCLC; 786-0 renal; COLO 205 colon; NCI-H460 lung.
Common to all, as to test: NCI-60 one-dose screen, 48 h (100 = growth as untreated, 0 = no growth, -100 = all killed)
What all share (settings): 10 µM unless noted

The panel holds about 83,000 compounds, 20% with a hit somewhere; the sample as a whole holds those more often.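 96-well plates, one dose, 48 hours. Percent growth reported; active if below 10.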 Unmarked numbers belong to inactive results. Calls of active or inactive are those of the source.

On to `COC1=CC(c2ccc[nH]2)=N/C1=C\c1[nH]c(C)c(C(=O)OC(C)C)c1C`, for which the growth in the test with NCI-H23 lung was -43.4% (active); with NCI-H226 lung, -27.4% (active); in the test on NCI-H322M lung, -28.2% (active); in the test with HOP-62 NSCLC it was -21.4% (active); in the test on HOP-92 NSCLC, -33% (active); with NCI-H522 lung, -58.2% (active). The growth is -21.2% (active) in the test on A549/ATCC NSCLC, -41.9% (active) with 786-0 renal and -80.5% (active) in the test with COLO 205 colon.

On to `CC(C)=CCC[C@](C)(O)[C@H]1CC[C@]2(C)[C@@H]1CC[C@@H]1[C@@]3(C)C/C(=C/c4ccco4)C(=O)C(C)(C)[C@@H]3CC[C@]12C`, for which the growth was 101% with NCI-H23 lung; 103% in the test on NCI-H226 lung; 103% with NCI-H322M lung; 102% with HOP-62 NSCLC; 98.2% with HOP-92 NSCLC; 102% in the test with NCI-H522 lung. Moreover, the results for the growth in the test on A549/ATCC NSCLC, in the test with 786-0 renal and with COLO 205 colon were 107%, 99.6% and 110%, respectively.

Turning to `COc1c(B(O)O)cccc1-c1cc(C)c2c(ccc3[nH]ncc32)n1`, the growth in the test on NCI-H23 lung was 78.4%; in the test on NCI-H226 lung, 89.7%; in the test with NCI-H322M lung, 74.3%; in the test on HOP-62 NSCLC it was 46.3%; in the test with HOP-92 NSCLC, 41.8%; in the test on NCI-H522 lung it was 62.6%. Further, the growth in the test with A549/ATCC NSCLC is 75.1%; in the test with 786-0 renal, 40.9%; with COLO 205 colon it was 93.3%.

With `O=C1C(Cl)=C(Nc2ccc(S(=O)(=O)N3CCOCC3)cc2)C(=O)c2ccccc21`, the growth is 83.5% with NCI-H23 lung; 84.5% in the test on NCI-H226 lung; 99.8% in the test on NCI-H322M lung; 86.3% in the test with HOP-62 NSCLC; 25.7% with HOP-92 NSCLC; 21% in the test on NCI-H522 lung. Further, the growth in the test with A549/ATCC NSCLC was 80.8%; with 786-0 renal it was 71%; in the test on COLO 205 colon, 104%.

As for `Cc1cn(-c2cc(NC(=O)c3cccc(C#Cc4cccc5[nH]nc(N)c45)c3)cc(C(F)(F)F)c2)cn1`, the growth in the test on NCI-H23 lung is 37.1%; with NCI-H226 lung it was 22.1%; in the test on NCI-H322M lung, 66%; in the test on HOP-62 NSCLC it was 55.5%; with HOP-92 NSCLC, -16.6% (active); with NCI-H522 lung, 39.9%. The growth in the test on A549/ATCC NSCLC is 45.4%; in the test on 786-0 renal, 26.5%; with COLO 205 colon it was 18.6%.

For `CN(C)c1ccc(-c2c(C#N)c(N)nn2C(=O)c2ccc(NC(=O)c3ccccn3)cc2)cc1`, the growth was 96.5% in the test with NCI-H23 lung; 98.2% in the test with NCI-H226 lung; 96.7% in the test with NCI-H322M lung; 94.3% in the test on HOP-62 NSCLC; 94.2% with NCI-H460 lung; 94.9% with HOP-92 NSCLC. The growth in the test with NCI-H522 lung was 91.4%; with 786-0 renal, 96%; in the test on COLO 205 colon, 104%.

For `CN1CCN(C(=O)c2ccc(NC(=O)c3cc4c(nn3)NCCN4Cc3cc(Cl)ccc3Cl)cc2)CC1`, the growth in the test on NCI-H23 lung was 74.3%; with NCI-H226 lung, 36.8%; in the test on NCI-H322M lung it was 95.8%; in the test on HOP-62 NSCLC, 82.3%; in the test with HOP-92 NSCLC it was 67.2%; with NCI-H522 lung, 36.1%. In addition, the results for the growth in the test on A549/ATCC NSCLC, with 786-0 renal and with COLO 205 colon were 55.2%, 75.2% and 71.1%, respectively.

With `Oc1c(I)cc(I)cc1CNCCN(Cc1ccccn1)Cc1ccccn1`, the growth with NCI-H23 lung was -14% (active); with NCI-H226 lung it was -65.1% (active); in the test on NCI-H322M lung it was -30.4% (active); in the test on HOP-62 NSCLC it was -65.1% (active); in the test on HOP-92 NSCLC, -61.8% (active); in the test with NCI-H522 lung, -27.6% (active). The growth in the test on A549/ATCC NSCLC was -33.3% (active); in the test on 786-0 renal it was -95.2% (active); in the test on COLO 205 colon, -34.6% (active).

On to `CCCC/C=C/[C@@H]1C[C@H]1CCO`, for which the growth in the test on NCI-H23 lung is 102%; in the test on NCI-H226 lung, 91.5%; in the test with NCI-H322M lung it was 92.1%; with HOP-62 NSCLC, 90.5%; with HOP-92 NSCLC, 96.5%; in the test with NCI-H522 lung it was 78.3%. Further, the growth is 96.7% in the test on A549/ATCC NSCLC, 99.5% with 786-0 renal and 100% with COLO 205 colon.

As to `COc1cc(-c2nccc3[nH]c(-c4ccc5cc[nH]c5c4)nc23)cc(OC)c1OC`, the growth in the test on NCI-H23 lung is 26.1%; with NCI-H226 lung it was 19.3%; in the test with NCI-H322M lung, 45%; with HOP-62 NSCLC, -19.6% (active); in the test on HOP-92 NSCLC, -8.58% (active); in the test on NCI-H522 lung, -59.5% (active). In addition, the growth in the test with A549/ATCC NSCLC is -28.5% (active); in the test with 786-0 renal, -56% (active); in the test with COLO 205 colon, -71.5% (active).

Take `CCOC(=O)c1c2c(n3cccc(F)c13)C(=O)c1ncccc1C2=O`: the growth in the test on NCI-H23 lung was -0.249% (active); in the test with NCI-H226 lung it was -6.38% (active); in the test on NCI-H322M lung it was 6.61% (active); in the test with HOP-62 NSCLC it was -37.4% (active); in the test with HOP-92 NSCLC it was 38.5%; in the test on NCI-H522 lung, 1.44% (active). For the same molecule, the growth was -9.79% (active) with A549/ATCC NSCLC, -17.3% (active) in the test with 786-0 renal and 7.04% (active) with COLO 205 colon.

Consider `COc1ccc(-c2cc(-c3cc(OC)c(OC)c(OC)c3)c(C#N)c(=O)n2CCCCC(=O)NO)cc1`, for which the growth with NCI-H23 lung was 67.4%; in the test with NCI-H226 lung, 82.3%; in the test with NCI-H322M lung, 75.1%; in the test on HOP-62 NSCLC, 65%; with HOP-92 NSCLC, 51.9%; with NCI-H522 lung, 54.6%. Further, the growth in the test on A549/ATCC NSCLC is 71.9%; in the test on 786-0 renal, 83.7%; with COLO 205 colon, 84.3%.

Consider `Cn1cc(-c2nonc2-c2cn(C)c3ccccc23)c2ccccc21`, for which the growth in the test on NCI-H23 lung was 43.1%; in the test on NCI-H226 lung it was 81%; with NCI-H322M lung, 47%; in the test with HOP-62 NSCLC, 21.2%; with HOP-92 NSCLC, 48.8%; with NCI-H522 lung, -20.5% (active). In addition, the growth is 21.8% in the test with A549/ATCC NSCLC, 28.1% in the test on 786-0 renal and -34% (active) in the test on COLO 205 colon.

Take `CN(C)Cc1ccc(O)c(C(=O)O)c1`: the growth with NCI-H23 lung was 104%; in the test with NCI-H226 lung, 108%; in the test on NCI-H322M lung it was 109%; in the test with HOP-62 NSCLC, 106%; in the test with NCI-H460 lung, 105%; in the test on HOP-92 NSCLC, 95.5%. For the same molecule, the growth in the test with NCI-H522 lung was 102%; in the test with 786-0 renal, 107%; with COLO 205 colon, 117%.
